Assay [1] is described as follows: Nuclear factor erythroid 2-related factor 2/antioxidant responsive element (Nrf2/ARE) small molecule agonists: qHTS cell viability counter screen in human keratinocytes (AID 1919968; active means well fitted curve in the direction sought with a large enough effect in the repeat runs; an effect the other way counts as inactive or inconclusive; further: nearly all actives have a fitted effect of over 55% in size; further: potency means the concentration at half of the fitted maximal effect). Summed up:
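Stably transfected HaCaT (KeratinoSens), 1,500/well. Test agents in DMSO were applied for 23 h, 37 C/5% CO2. CellTiter-Fluor was incubated 1 h before the fluorescence read.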

Assay [2] deals with Gonadotropin-releasing hormone receptor (Homo sapiens) (UniProt P30968). Nature of the assay: Human gonadotropin-releasing hormone receptor (GnRHR) small molecule agonists, calcium flux assay in GnRHR-HEK293 cells (AID 1920063). Further: nearly all actives have a fitted effect of over 35% in size. The method in brief: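 Stable human GnRHR HEK293 line. 18 h plating, then calcium dye for 1 h at 37 C. Agonist-mode compound addition from DMSO stocks; fluorescence monitored 3 min.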
In general terms: Calcium flux is commonly read through the fluorescence of an indicator in the cells.

Assay [3] concerns the target KiSS-1 receptor (Homo sapiens) (UniProt Q969F8). As to the kind of experiment: Human kisspeptin (KISS1R) small molecule agonists, calcium flux assay in KISS1R-HEK293 cells (AID 1920064; active means well fitted curve in the direction sought with a large enough effect in the repeat runs; an effect the other way counts as inactive or inconclusive). Summed up: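 After overnight (18 h) culture at 37 C/5% CO2, human KISS1R-HEK293 cells received calcium dye for 1 h, then test compound; emission at 540 nm (excitation 480 nm) was tracked for 3 min.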

The nature of assay [4]: G protein-coupled receptor (GPCR) small molecule agonists, calcium flux assay: HEK293 wild type cell line counter screen (AID 1920065). The method in brief: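 Following 18 h incubation at 37 C/5% CO2, plates got calcium dye for 1 h; compounds, ATP or DMSO were then pinned in and fluorescence followed kinetically (480/540 nm).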
Assay [5] can be described thus: p53 small molecule agonists, cell-based qHTS assay with human liver microsomes (AID 1963577). The method in brief: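 p53RE-bla reporter cells were pre-incubated 5 h at 37 C, then treated with compounds plus human liver microsomes (0.5 mg/mL final) and NADPH (0.5 mg/mL final) for 16 h at 37 C. Beta-lactamase activity was read by LiveBLAzer fluorescence after 2 h at room temperature.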
A general note: In qHTS, concentration-response curves come from the screen itself.

Assay [6] is described as follows: p53 small molecule agonists, cell-based qHTS assay with rat liver microsomes (AID 1963578). The method in brief:
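p53RE-bla cells were exposed to compounds together with rat liver microsomes (0.5 mg/mL final) and NADPH (0.5 mg/mL final) for 16 h at 37 C, then read by LiveBLAzer beta-lactamase fluorescence after 2 h at room temperature.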

Assay [7] in a line: p53 small molecule agonists, cell-based qHTS assay with human liver microsomes: qHTS cell viability counter screen (AID 1963579). Further: nearly all actives have a fitted effect of over 45% in size. The method in brief: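 p53RE-bla cells (4,000/well) were pre-incubated 5 h at 37 C, then given compounds in DMSO plus human liver microsomes (0.5 mg/mL final) and NADPH (0.5 mg/mL final) for 16 h at 37 C. Viability was read by CellTiter-Glo luminescence.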

The nature of assay [8]: p53 small molecule agonists, cell-based qHTS assay with rat liver microsomes: qHTS cell viability counter screen (AID 1963580). Further: nearly all actives have a fitted effect of over 45% in size. The method in brief:
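After the beta-lactamase ratio was read, CellTiter-Glo was added to the same wells and luminescence measured at 30 min; cells had been treated 16 h at 37 C with compounds, rat liver microsomes and NADPH (0.5 mg/mL final each).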

Assay [9] in a line: p53 small molecule agonists, cell-based qHTS assay: qHTS cell viability counter screen (AID 1963581). Further: nearly all actives have a fitted effect of over 45% in size. The method in brief: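 qHTS counter screen: 16 h compound exposure at 37 C of p53RE-bla HCT-116 cells (4,000 per well, seeded 5 h prior), cell viability by ATP luminescence.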
Assay [10] in a line: p53 small molecule agonists, cell-based qHTS assay (AID 1963582; active means well fitted activation curve with a large enough effect in the signal ratio in the repeat runs, not every such curve was filed as active; the % refers to the signal ratio). The method in brief: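 Measured: fluorescence from cleaved LiveBLAzer substrate. System: p53RE-bla cells, 16 h compound treatment at 37 C, 2 h substrate step at room temperature.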
Assay [11] addresses Beta-2 adrenergic receptor (Homo sapiens) (UniProt P07550). Nature of the assay: Adrenergic beta2 receptor (ADRB2) small molecule antagonists, cell-based qHTS assay (AID 1963592). Further: series mostly up to about 92 µM; nearly all actives have a fitted effect of over 50% in size. Summed up:
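Assay format: CHO-ADRB2 cells, 18-20hr seeding at 37C/5% CO2, then compound plus 1nM isoproterenol agonist mix for 0.5hr RT. Homogeneous time-resolved fluorescence cAMP detection after 1hr, expressed as 665/615 nm ratio.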

For assay [12], the target named is D(2) dopamine receptor (Homo sapiens) (UniProt P14416). As to the kind of experiment: Dopamine D2 receptor (DRD2) small molecule agonists, cell-based qHTS assay (AID 1963594). Further: nearly all actives have a fitted effect of over 35% in size. The method in brief:
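HEK293 cells stably expressing human DRD2, pre-treated with PDE inhibitor Ro20-1724 (0.1 mM final) and compound 10 min at room temperature, then stimulated with NKH477 (200nM […]) for 30 min. cAMP read by HTRF (665/620 nm).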

Assay [13] deals with 5-hydroxytryptamine receptor 2A (Homo sapiens) (UniProt P28223). Nature of the assay: 5-hydroxytryptamine receptor 2A (HTR2A) small molecule agonists, cell-based qHTS assay (AID 1963587). Further: nearly all actives have a fitted effect of over 30% in size. Summed up:
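CHO cells stably expressing human HTR2A, plated 18 h, loaded with calcium dye 1 h at 37 C. Agonist mode: compounds added and intracellular calcium fluorescence recorded kinetically for 2 min at 1 sec intervals.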

In assay [14] the target is Muscarinic acetylcholine receptor M1 (Homo sapiens) (UniProt P11229). Nature of the assay: Cholinergic receptor muscarinic 1 (CHRM1) small molecule antagonists, cell-based qHTS assay (AID 1963588). Further: nearly all actives have a fitted effect of over 40% in size. Summed up:
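Compounds were tested at 15 concentrations in three independent runs. Dye-loaded CHRM1-CHO cells were exposed 5 min at room temperature before stimulation by acetylcholine added at 50nM. Intracellular calcium was read kinetically on FDSS for 3 min.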

For assay [15] the target is unchanged. Nature of the assay: Cholinergic receptor muscarinic 1 (CHRM1) small molecule agonists, cell-based qHTS assay (AID 1963589). Further: nearly all actives have a fitted effect of over 35% in size. Summed up:
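Kinetic fluorescence (1 s intervals) of calcium-sensitive dye in human M1 CHO cells after compound addition; cells pre-incubated 18 h at 37 C/5% CO2 and dye-loaded 1 h.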

Assay [16] is described as follows: cAMP Responsive Elements (CRE) small molecule agonists, cell-based qHTS assay (AID 1963590). Summed up: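 Test agents in DMSO were incubated 3 h at 37 C/5% CO2 with CRE-bla HEK 293T cells seeded 18 h earlier; LiveBLAzer B/G FRET substrate was added and read after 2 h at room temperature.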
Assay [17] in a line: cAMP Responsive Elements (CRE) small molecule antagonists, cell-based qHTS assay (AID 1963591; active means well fitted inhibition curve with a large enough effect in the signal ratio in the repeat runs, not every such curve was filed as active; the % refers to the signal ratio). Summed up: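 Reporter line CRE-bla HEK 293T in dialyzed-FBS DMEM; cells preincubated 18 h, treated 3 h with compound plus NKH477 (0.25 uM final); LiveBLAzer FRET, 2 h RT.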
The target in assay [18] is D(2) dopamine receptor (Homo sapiens) (UniProt P14416). Nature of the assay: Dopamine D2 receptor (DRD2) small molecule antagonists, cell-based qHTS assay (AID 1963595; active means well fitted inhibition curve with a large enough effect in the signal ratio in the repeat runs, with a control signal flat; the % refers to the signal ratio). The method in brief:
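Readout: HTRF cAMP, cAMP-d2 competing with cellular cAMP for anti-cAMP cryptate, read after 1 h. Cells: DRD2-HEK293. Conditions: 0.1 mM Ro20-1724, 12 nM quinpirole, 200 nM NKH477, 30 min RT.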

In assay [19] the target is 5-hydroxytryptamine receptor 2A (Homo sapiens) (UniProt P28223). Nature of the assay: 5-hydroxytryptamine receptor 2A (HTR2A) small molecule antagonists, cell-based qHTS assay (AID 1963586). Further: nearly all actives have a fitted effect of over 45% in size. The method in brief:
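CHO cells stably expressing human HTR2A were plated for 18 h at 37 C, then loaded with calcium dye for 1 h. Compounds were preincubated 5 min at room temperature before DOI (4 nM solution) was added. Kinetic fluorescence was read for 3 min.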

Assay [20] deals with Beta-2 adrenergic receptor (Homo sapiens) (UniProt P07550). As to the kind of experiment: Adrenergic beta2 receptor (ADRB2) small molecule agonists, cell-based qHTS assay (AID 1963593).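 Further: CHO cells stably overexpressing human ADRB2.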 Summed up:
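CHO cells stably over-expressing ADRB2 were plated overnight at 37C, then dosed with compounds plus a stimulation mix containing 100uM IBMX and 25uM Ro-20-1724 for 0.5hr at room temperature. cAMP was measured by HTRF competition, 1hr.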

A number with no mark means an inactive call. Results filed as inconclusive are left out. Activity calls are given as the source filed them. Unless noted, the call rests on the fitted dose curve.

Sequence of KiSS-1 receptor (Homo sapiens) (Q969F8 whole entry, looked up): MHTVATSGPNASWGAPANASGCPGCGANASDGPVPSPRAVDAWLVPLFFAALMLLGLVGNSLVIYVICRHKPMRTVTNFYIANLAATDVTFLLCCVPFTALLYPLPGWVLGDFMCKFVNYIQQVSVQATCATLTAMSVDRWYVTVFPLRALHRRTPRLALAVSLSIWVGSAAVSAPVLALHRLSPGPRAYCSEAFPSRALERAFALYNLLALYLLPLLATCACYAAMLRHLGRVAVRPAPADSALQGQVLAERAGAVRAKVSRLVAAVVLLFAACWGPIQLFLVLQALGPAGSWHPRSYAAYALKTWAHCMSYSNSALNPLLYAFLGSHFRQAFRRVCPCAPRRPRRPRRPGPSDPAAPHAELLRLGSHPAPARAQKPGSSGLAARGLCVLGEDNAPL
Sequence of Gonadotropin-releasing hormone receptor (Homo sapiens) (P30968 whole entry, looked up): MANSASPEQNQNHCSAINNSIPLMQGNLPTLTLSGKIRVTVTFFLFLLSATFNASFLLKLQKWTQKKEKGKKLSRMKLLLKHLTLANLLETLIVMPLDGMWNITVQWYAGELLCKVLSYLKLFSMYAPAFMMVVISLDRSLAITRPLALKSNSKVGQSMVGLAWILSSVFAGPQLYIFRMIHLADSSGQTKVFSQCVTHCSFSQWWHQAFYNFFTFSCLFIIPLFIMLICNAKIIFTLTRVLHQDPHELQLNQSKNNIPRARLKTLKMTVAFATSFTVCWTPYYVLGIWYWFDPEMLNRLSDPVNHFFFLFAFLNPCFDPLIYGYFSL
Sequence of 5-hydroxytryptamine receptor 2A (Homo sapiens) (P28223 whole entry, looked up): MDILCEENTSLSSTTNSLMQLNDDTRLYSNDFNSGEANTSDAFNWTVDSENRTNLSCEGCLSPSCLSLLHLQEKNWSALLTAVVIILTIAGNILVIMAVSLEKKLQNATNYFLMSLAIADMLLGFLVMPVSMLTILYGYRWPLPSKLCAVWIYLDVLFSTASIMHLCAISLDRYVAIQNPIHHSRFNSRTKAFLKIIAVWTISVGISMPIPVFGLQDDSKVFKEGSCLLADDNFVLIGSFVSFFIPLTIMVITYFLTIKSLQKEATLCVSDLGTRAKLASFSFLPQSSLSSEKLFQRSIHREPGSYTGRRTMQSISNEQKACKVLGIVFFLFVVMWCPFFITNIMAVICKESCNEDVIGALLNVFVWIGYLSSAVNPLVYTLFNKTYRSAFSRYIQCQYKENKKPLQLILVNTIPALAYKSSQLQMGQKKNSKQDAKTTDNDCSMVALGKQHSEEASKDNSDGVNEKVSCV
Sequence of Beta-2 adrenergic receptor (Homo sapiens) (P07550 whole entry, looked up): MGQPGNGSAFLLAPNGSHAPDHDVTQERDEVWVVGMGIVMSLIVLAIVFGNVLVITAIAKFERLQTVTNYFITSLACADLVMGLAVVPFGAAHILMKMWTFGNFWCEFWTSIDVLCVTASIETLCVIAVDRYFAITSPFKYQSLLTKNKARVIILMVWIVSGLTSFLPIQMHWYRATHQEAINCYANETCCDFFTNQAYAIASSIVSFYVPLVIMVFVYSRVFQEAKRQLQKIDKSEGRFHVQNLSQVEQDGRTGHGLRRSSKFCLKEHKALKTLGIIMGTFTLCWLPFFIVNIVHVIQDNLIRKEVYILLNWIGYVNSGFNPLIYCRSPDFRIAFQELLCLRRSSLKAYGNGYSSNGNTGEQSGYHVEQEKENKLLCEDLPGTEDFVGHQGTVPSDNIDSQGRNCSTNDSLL
Sequence of D(2) dopamine receptor (Homo sapiens) (P14416 whole entry, looked up): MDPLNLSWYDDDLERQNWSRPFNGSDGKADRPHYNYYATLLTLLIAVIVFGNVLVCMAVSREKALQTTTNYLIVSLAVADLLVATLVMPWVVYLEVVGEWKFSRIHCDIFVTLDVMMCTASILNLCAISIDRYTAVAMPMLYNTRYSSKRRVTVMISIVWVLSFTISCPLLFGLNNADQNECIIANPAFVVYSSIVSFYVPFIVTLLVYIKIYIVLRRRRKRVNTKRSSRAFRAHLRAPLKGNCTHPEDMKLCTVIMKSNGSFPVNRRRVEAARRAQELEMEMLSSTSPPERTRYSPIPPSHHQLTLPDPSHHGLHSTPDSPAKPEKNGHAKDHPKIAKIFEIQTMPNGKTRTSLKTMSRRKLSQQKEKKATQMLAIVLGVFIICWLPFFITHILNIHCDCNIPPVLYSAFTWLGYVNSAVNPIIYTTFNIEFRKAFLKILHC
Sequence of Muscarinic acetylcholine receptor M1 (Homo sapiens) (P11229 whole entry, looked up): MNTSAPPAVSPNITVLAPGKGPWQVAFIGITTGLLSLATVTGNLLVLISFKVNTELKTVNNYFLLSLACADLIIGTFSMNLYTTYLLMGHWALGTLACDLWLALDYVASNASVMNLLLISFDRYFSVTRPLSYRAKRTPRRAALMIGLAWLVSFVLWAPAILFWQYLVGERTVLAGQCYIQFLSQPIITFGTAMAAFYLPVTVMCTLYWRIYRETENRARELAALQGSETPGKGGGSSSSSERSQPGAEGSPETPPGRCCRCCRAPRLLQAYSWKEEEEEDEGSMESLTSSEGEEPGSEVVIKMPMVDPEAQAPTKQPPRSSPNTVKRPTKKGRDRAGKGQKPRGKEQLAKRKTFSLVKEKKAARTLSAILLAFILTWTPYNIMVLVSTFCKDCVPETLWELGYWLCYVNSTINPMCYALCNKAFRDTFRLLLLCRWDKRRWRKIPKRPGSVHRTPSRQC

As for `C(=C\c1ccccc1)/CN1CCN(C(c2ccccc2)c2ccccc2)CC1`, in assay [1], the Potency is 13.3 µM (active). Further, the Potency result in assay [2], in assay [3], in assay [4], in assay [5], in [6] and in [7] was “inactive” throughout. Besides, the Potency result in assay [8], in [9], in [10], in [11] and in assay [12] was “inactive” throughout.

Turning to `CCN(CC)CC`, the Potency entry in assay [1], in assay [2], in assay [3], in [4], in [5] and in assay [6] was “inactive” each time. For the same molecule, the Potency entry in [7], in [8], in [9], in assay [13], in assay [14] and in assay [15] was “inactive” in each case. Moreover, the Potency result in [16], in assay [17], in assay [11], in assay [12] and in assay [18] was “inactive” each time.

Consider `Clc1cccc(Cl)n1`, for which the Potency result in assay [1], in assay [2], in assay [3], in [4], in assay [5] and in assay [6] was “inactive” throughout. Moreover, the Potency result in assay [7], in [8], in assay [9], in assay [19], in assay [13] and in assay [15] was “inactive” each time. For the same molecule, the Potency entry in assay [16], in [17], in assay [11], in assay [20] and in [12] was “inactive” each time.

`CCc1ccc(C)cc1`: the Potency result in [1], in [2], in assay [3], in assay [4], in [5] and in assay [6] was “inactive” in each case. Further, the Potency entry in assay [7], in assay [8], in assay [10], in assay [13], in assay [14] and in [15] was “inactive” each time. For the same molecule, the Potency result in [16], in assay [17], in assay [11], in assay [12] and in assay [18] was “inactive” throughout.

For the molecule `N/C(=N\N=C\c1ccc(Cl)cc1)N/N=C/c1ccc(Cl)cc1`, the Potency in assay [1] is 26.6 µM (active). The Potency result in assay [2], in [3], in assay [4], in [5], in [6] and in [7] was “inactive” each time. Besides, the Potency result in assay [8], in [10], in [19], in [14], in assay [15] and in assay [20] was “inactive” throughout. For the same molecule, the Potency entry in assay [12] was “inactive”.

With `CCCC/C=C/CCCCO`, the Potency result in assay [1], in assay [2], in assay [3], in assay [4], in assay [5] and in [6] was “inactive” in each case. The Potency entry in assay [7], in assay [8], in assay [10], in [19], in assay [13] and in assay [15] was “inactive” each time. The Potency result in assay [16], in [17], in [20], in assay [12] and in assay [18] was “inactive” throughout.
